In the supplement of paper PMC13380429:
Unmarked numbers belong to inactive results.

System: Vero E6 infected with SARS-CoV-2
Assay: inhibition of SARS-CoV-2 cytopathic effect; higher = more antiviral protection, active = above 15
Settings: 48 h

Row | Structure (SMILES) | inhibition of SARS-CoV-2 cytopathic effect (1 nM) | inhibition of SARS-CoV-2 cytopathic effect (8.33 nM) | inhibition of SARS-CoV-2 cytopathic effect (100 nM) | inhibition of SARS-CoV-2 cytopathic effect (833.33 nM) | inhibition of SARS-CoV-2 cytopathic effect (10000 nM)
1 | Cc1onc(-c2ccccc2Cl)c1C(=O)N[C@@H]1C(=O)N2[C@@H]1SC(C)(C)[C@@H]2C(=O)O [cloxacillin] | 2.33% | -1.52% | 0.8% | 3.43% | 1.27%
2 | C#CCN1C(C)=C(C(=O)OC)C(c2cccc([N+](=O)[O-])c2)C(C(=O)OCC)=C1C (stereo not given) | 0.91% | 2.53% | 0.36% | 3.36% | 6.77%
3 | CCn1cnc2c(Nc3cccc(Cl)c3)nc(N[C@@H]3CCCC[C@@H]3N)nc21 | -1.22% | 0.37% | 2.67% | 3.13% | -29.1%
4 | CCOC(N)=O [urethane] | -3.1% | -4.31% | -0.41% | -2.2% | 1.53%
5 | O=C(O)c1cccnc1 [niacin] | 1.07% | 0.1% | 0.52% | 0.71% | 4.53%
6 | CCCCCCCCCCCCCCCCCCCCCCCCC(=O)O [pentacosanoic-acid] | -2.75% | -2.46% | -0.07% | -0.23% | -2.38%
7 | COc1ccc(COc2ccc(Cc3cnc(N)nc3N)cc2OC)cc1 | -0.78% | -1.56% | -0.01% | 0.11% | 0.48%
8 | CCn1c2ccccc2c2cc(Nc3ccnc(NCCCN4CCOCC4)n3)ccc21 | -2.13% | -1.13% | 0.05% | -0.2% | 69.3% (active)
9 | CCC[C@@H]1CC(=O)N([C@@H](CC)C(N)=O)C1 [Brivaracetam] | -0.93% | -1.72% | -2.91% | -2.52% | 1.45%
10 | NC(N)=O [urea] | -3.97% | -3.63% | -2.79% | -2.47% | -3.31%
11 | NCCCS(=O)(=O)O [tramiprosate] | 2.5% | 3.61% | 3.29% | 3.22% | 2.51%
12 | NC(=O)c1ncn([C@@H]2O[C@H](CO)[C@@H](O)[C@H]2O)c1N [acadesine] | 0.23% | 2.34% | 1.8% | 0.21% | -1.3%
13 | O=C(/C=C/c1cccc(F)c1)NC1CC1 [cinflumide] | 2.05% | 3.3% | 0.17% | 2.25% | 8.23%
14 | Cc1cc(-c2cc(O)ccc2Cl)cc2nnc(Nc3ccc(OCCN4CCCC4)cc3)nc12 | -1.19% | 1.04% | 4.54% | -1.25% | -21.4%
15 | CN1CCN(c2ccc3[nH]c(-c4ccc5[nH]c(-c6ccc(O)cc6)nc5c4)nc3c2)CC1 [pibenzimol] | -0.58% | -1.08% | 1.05% | 2.62% | 4.07%
16 | N[C@@H](CCC(=O)N[C@@H](CS)C(=O)NCC(=O)O)C(=O)O [glutathione] | 0.94% | 0.93% | 1.6% | -0.69% | 1.39%
17 | N[C@@H](Cc1ccc(O)cc1)C(=O)NCC(=O)NCC(=O)O | 1.38% | 0.88% | 1.16% | 1.07% | 0.4%
18 | CCOc1ccc(-n2c([C@@H](C)N(Cc3cccnc3)C(=O)Cc3ccc(OC(F)(F)F)cc3)nc3ncccc3c2=O)cc1 (racemic) | 0.51% | 2.23% | 0.96% | 1.88% | -1.62%
19 | CCCOC(=O)c1ccc(O)cc1 [propyl 4-hydroxybenzoate] | -1.38% | -0.18% | -0.42% | 2.26% | -3.05%
20 | COc1ncc(-c2ccc3c(Nc4cc(Oc5cc(F)cc(F)c5)cc(C(=O)O)c4)c(S(=O)(=O)NC4CC4)cnc3c2)c(OC)n1 | 0.82% | 2.2% | 0.69% | 2.71% | 1.3%
21 | CNC(=O)ON(C(C)=O)C(=O)NC [caracemide] | -4.06% | -3.46% | 0.29% | -1.19% | 8.36%
22 | COc1ccc(-n2nc(CCC(=O)N(C)O)cc2-c2ccc(Cl)cc2)cc1 [tepoxalin] | 0.7% | -1.58% | 0.1% | 1.81% | -0.4%
23 | Nc1cccc2c1C(=O)N(C1CCC(=O)NC1=O)C2=O (stereo not given) [pomalidomide] | 1.4% | -0.68% | 2.15% | 0.83% | 2.41%
24 | CC(=O)O[C@]1(C(C)=O)CC[C@H]2[C@@H]3C[C@H](C)C4=CC(=O)C=C[C@]4(C)[C@@]3(F)[C@@H](O)C[C@@]21C [fluorometholone-acetate] | 0.25% | 0.86% | -0.18% | 0.37% | -0.24%
25 | COc1cc(C[C@@H](CO)[C@H](CO)Cc2ccc(O)c(OC)c2)ccc1O [secoisolariciresinol-(-)] | 1.65% | 5.68% | 0.9% | 0.53% | -4.27%
26 | CC1CCc2cc(F)cc3c(=O)c(C(=O)O)cn1c23 (stereo not given) [flumequine] | -0.77% | 0.46% | -0.95% | -0.27% | -0.64%
